According to the supplement of paper PMC12067093, “Discovery and optimisation of a covalent ligand for TRIM25 and its application to targeted protein ubiquitination” (Chemical Science, 2025):
Of roughly 21,000 targets only a part is listed; those with the largest changes were picked by preference.

Compound: CC1Cc2ccccc2N1C(=O)C1CCCN(C1)C(=O)CCl (mixture of isomers) [TRIM25 ligand 11 (diastereomer mixture)]
Assay: probe-labelled cysteine peptide fold change vs DMSO (competition) (log2 fold change); higher = less target engagement (more negative = stronger competition)
Conditions: THP-1, incubation time: 4 h
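Also: competitive chemoproteomic profiling in live THP-1 cells with an iodoacetamide desthiobiotin (IA-DTB) probe, comparing probe-labelled peptide intensities in compound-treated cells against DMSO-treated controls.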

Chain of UniProt P53621 (P53621 whole entry, looked up): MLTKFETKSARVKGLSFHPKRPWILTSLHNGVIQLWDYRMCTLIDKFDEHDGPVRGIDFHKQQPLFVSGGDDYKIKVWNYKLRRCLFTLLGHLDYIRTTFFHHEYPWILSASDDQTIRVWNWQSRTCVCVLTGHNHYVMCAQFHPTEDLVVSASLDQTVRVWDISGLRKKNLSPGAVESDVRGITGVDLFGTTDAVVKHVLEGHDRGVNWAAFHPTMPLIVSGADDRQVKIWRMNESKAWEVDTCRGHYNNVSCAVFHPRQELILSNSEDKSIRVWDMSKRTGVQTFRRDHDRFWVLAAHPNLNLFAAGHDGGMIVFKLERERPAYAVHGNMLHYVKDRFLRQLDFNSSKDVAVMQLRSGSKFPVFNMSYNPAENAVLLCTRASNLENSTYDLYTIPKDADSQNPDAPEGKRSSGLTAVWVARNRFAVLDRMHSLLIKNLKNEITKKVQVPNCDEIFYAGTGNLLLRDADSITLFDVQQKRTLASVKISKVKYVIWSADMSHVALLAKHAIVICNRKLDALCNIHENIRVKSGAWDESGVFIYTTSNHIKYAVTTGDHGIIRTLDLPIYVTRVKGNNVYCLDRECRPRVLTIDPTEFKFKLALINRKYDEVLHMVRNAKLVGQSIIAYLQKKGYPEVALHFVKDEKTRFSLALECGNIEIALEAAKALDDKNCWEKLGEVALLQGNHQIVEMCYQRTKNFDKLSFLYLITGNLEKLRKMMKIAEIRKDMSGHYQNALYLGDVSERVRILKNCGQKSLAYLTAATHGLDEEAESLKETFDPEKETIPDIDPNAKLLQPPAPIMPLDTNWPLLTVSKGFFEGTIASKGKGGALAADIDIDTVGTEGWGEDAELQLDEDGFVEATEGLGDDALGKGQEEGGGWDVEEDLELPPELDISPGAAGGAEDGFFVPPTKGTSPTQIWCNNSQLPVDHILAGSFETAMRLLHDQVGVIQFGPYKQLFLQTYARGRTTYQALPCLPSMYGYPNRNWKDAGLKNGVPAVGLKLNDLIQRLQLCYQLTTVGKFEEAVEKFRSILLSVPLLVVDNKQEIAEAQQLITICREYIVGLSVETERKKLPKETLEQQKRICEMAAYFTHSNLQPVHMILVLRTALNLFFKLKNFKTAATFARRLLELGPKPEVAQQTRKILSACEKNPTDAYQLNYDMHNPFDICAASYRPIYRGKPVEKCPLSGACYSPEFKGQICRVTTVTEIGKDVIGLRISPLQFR
Chain of UniProt O95628 (O95628 whole entry, looked up): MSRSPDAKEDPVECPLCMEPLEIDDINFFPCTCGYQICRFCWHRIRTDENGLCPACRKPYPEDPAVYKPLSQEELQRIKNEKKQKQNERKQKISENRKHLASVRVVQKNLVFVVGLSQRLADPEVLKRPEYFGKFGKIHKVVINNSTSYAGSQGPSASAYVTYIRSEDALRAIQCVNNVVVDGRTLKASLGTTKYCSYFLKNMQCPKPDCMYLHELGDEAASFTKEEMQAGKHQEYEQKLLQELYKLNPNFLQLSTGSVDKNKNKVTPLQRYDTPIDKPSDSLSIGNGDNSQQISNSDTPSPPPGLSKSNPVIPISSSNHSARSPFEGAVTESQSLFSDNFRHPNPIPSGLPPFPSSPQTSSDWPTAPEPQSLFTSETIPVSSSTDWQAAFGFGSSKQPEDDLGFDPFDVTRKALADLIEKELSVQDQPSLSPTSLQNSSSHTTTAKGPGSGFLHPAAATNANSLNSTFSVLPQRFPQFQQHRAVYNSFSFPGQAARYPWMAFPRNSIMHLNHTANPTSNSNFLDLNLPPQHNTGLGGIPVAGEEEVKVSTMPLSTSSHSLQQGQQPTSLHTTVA
Chain of UniProt Q9H9Q2 (Q9H9Q2 whole entry, looked up): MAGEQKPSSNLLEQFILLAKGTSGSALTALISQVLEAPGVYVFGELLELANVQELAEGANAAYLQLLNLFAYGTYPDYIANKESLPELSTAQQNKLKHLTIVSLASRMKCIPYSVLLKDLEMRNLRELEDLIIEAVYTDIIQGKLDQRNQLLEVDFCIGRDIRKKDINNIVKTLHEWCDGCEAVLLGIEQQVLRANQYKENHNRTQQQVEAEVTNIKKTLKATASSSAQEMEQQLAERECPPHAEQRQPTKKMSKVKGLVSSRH
Chain of UniProt Q14790 (Q14790 whole entry, looked up): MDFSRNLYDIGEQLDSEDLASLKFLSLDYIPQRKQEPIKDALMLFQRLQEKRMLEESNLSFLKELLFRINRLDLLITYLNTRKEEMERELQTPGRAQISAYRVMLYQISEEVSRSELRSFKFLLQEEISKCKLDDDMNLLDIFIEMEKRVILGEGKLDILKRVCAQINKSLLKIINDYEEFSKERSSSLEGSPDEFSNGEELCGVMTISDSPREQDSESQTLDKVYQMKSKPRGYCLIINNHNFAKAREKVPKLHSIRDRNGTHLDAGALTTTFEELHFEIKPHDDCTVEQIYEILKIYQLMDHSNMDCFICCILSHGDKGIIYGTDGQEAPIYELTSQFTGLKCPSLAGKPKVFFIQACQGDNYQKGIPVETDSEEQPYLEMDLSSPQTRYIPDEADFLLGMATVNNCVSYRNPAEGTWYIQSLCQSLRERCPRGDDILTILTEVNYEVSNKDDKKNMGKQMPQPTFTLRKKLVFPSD
Chain of UniProt Q9BX70 (Q9BX70 whole entry, looked up): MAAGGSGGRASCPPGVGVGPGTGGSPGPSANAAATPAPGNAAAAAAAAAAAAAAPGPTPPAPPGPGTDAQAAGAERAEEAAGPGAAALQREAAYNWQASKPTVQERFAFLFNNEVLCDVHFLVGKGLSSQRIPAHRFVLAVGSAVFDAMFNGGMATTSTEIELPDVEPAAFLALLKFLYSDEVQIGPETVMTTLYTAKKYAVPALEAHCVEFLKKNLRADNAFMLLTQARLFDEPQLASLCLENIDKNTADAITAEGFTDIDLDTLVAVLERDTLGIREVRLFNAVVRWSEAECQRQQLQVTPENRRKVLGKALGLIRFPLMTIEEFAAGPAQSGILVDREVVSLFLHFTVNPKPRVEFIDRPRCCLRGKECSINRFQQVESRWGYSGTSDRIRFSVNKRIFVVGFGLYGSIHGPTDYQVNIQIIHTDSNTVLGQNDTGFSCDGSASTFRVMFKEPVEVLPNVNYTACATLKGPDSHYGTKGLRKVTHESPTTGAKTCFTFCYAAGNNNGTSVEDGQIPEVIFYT
Chain of UniProt P48643 (P48643 whole entry, looked up): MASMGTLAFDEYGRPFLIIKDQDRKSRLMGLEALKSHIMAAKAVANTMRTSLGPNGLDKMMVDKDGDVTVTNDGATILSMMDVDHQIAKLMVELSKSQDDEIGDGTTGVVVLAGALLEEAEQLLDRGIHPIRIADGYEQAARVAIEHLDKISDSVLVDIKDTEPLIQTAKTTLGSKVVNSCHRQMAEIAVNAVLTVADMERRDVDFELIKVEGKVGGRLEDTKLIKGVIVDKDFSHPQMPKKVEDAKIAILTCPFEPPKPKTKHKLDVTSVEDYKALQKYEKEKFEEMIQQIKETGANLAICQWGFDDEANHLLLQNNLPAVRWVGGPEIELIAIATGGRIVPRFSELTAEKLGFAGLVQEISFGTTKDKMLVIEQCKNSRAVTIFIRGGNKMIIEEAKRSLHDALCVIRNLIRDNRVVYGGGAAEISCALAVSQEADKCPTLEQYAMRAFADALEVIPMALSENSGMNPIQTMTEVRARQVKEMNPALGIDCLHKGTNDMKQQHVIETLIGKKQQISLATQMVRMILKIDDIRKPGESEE
Chain of UniProt Q9Y259 (Q9Y259 whole entry, looked up): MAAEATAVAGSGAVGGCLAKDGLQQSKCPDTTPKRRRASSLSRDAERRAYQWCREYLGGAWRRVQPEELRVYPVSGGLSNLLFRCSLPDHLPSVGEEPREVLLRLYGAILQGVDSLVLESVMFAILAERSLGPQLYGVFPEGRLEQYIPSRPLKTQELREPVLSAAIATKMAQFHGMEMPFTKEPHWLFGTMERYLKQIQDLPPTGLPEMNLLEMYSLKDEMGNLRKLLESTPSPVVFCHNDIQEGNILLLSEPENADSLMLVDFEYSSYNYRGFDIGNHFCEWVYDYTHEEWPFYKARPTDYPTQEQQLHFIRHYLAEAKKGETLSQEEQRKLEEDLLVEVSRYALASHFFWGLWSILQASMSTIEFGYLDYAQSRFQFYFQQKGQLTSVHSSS
Chain of UniProt Q96JB2 (Q96JB2 whole entry, looked up): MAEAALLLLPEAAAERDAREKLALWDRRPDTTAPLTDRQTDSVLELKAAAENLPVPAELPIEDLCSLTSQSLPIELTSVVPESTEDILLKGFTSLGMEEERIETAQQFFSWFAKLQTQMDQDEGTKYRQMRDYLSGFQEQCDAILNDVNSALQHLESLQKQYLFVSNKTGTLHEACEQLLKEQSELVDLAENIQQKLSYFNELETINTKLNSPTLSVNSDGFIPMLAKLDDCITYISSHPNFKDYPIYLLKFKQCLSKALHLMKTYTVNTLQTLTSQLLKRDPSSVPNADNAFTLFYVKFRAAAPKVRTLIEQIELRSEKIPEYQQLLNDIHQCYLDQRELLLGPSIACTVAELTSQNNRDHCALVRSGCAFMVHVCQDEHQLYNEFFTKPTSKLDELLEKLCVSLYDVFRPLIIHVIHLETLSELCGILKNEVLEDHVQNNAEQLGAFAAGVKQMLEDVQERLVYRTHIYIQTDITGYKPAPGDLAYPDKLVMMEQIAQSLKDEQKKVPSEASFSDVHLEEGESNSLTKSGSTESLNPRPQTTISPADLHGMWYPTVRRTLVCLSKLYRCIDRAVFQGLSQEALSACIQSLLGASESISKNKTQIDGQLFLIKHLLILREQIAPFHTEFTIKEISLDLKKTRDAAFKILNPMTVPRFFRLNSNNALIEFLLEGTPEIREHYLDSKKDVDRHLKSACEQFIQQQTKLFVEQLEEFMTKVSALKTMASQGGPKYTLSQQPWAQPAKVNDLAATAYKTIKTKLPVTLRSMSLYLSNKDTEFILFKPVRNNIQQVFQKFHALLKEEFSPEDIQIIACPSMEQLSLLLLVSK
Chain of UniProt P23528 (P23528 whole entry, looked up): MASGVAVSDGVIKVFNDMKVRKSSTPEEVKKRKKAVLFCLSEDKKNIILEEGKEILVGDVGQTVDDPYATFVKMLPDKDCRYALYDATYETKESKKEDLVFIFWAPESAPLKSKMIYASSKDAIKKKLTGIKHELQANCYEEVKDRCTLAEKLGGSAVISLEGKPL

With “CASP8_Q14790_345_CPSLAGKPK (UniProt Q14790)” as the target, how does the “probe-labelled cysteine peptide fold change” value (10 µM) read?
The value was -0.0611.

And the “probe-labelled cysteine peptide fold change” value (50 µM)?
Its value is -0.0798.

For “CNN2_Q99439_61_DGTILCTLMNK (UniProt Q99439)”, which “probe-labelled cysteine peptide fold change” value (10 µM) is on record?
The value was 0.00655.

What about the “probe-labelled cysteine peptide fold change” value (50 µM) of the same target?
Its value is 0.0892.

For “CNOT8_Q9UFF9_148_HEEEGIDTLHFAELLMTSGVVLCDNVK (UniProt Q9UFF9)”, which “probe-labelled cysteine peptide fold change” value (10 µM) is on record?
The value was 0.648.

And the “probe-labelled cysteine peptide fold change” value (50 µM)?
Its value is 0.338.

With “COG3_Q96JB2_363_ELLLGPSIACTVAELTSQNNRDHCALVR (UniProt Q96JB2)” as the target, how does the “probe-labelled cysteine peptide fold change” value (10 µM) read?
The value was -0.436.

What about the “probe-labelled cysteine peptide fold change” value (50 µM) of the same target?
Its value is 0.793.

For “COPA_P53621_1148_KILSACEK (UniProt P53621)”, which “probe-labelled cysteine peptide fold change” value (10 µM) is on record?
The value was -0.616.

And the “probe-labelled cysteine peptide fold change” value (50 µM)?
Its value is -0.459.

What does the source list for “BTBD2_Q9BX70_241_LFDEPQLASLCLENIDK (UniProt Q9BX70)”?
probe-labelled cysteine peptide fold change (10 µM): 0.22; probe-labelled cysteine peptide fold change (50 µM): 0.0147

Which “probe-labelled cysteine peptide fold change” value (10 µM) does the source give for “CDYL_Q9Y232_571_MELEQANERECEVLK (UniProt Q9Y232)” here?
Its value is -0.0968.

And the “probe-labelled cysteine peptide fold change” value (50 µM)?
Its value is -0.0996.

For “COPS7B_Q9H9Q2_157_NQLLEVDFCIGR (UniProt Q9H9Q2)”, which “probe-labelled cysteine peptide fold change” value (10 µM) is on record?
The value was -0.0213.

What about the “probe-labelled cysteine peptide fold change” value (50 µM) of the same target?
Its value is -0.0864.

Which “probe-labelled cysteine peptide fold change” value (10 µM) does the source give for “CLCN3_P51790_733_VCFAQHTPSLPAESPRPLK (UniProt P51790)” here?
The value was 0.0602.

What about the “probe-labelled cysteine peptide fold change” value (50 µM) of the same target?
Its value is 0.0245.

Which “probe-labelled cysteine peptide fold change” value (10 µM) does the source give for “CFL1_P23528_139_KLTGIKHELQANCYEEVK (UniProt P23528)” here?
The value was -0.632.

And the “probe-labelled cysteine peptide fold change” value (50 µM)?
The value was -0.503.

Which results are given for “BZW2_Q9Y6E2_97_MTNHCVFSANEDHETIR (UniProt Q9Y6E2)”?
probe-labelled cysteine peptide fold change (10 µM): 0.0541; probe-labelled cysteine peptide fold change (50 µM): -0.0628

What does the source list for “CHKB_Q9Y259_85_CSLPDHLPSVGEEPREVLLR (UniProt Q9Y259)”?
probe-labelled cysteine peptide fold change (10 µM): -0.301; probe-labelled cysteine peptide fold change (50 µM): -0.0104

“CNOT4_O95628_175_AIQCVNNVVVDGR (UniProt O95628)” was tested. Which “probe-labelled cysteine peptide fold change” value (10 µM) did it give?
Its value is 0.0992.

And the “probe-labelled cysteine peptide fold change” value (50 µM)?
The value was 0.172.

Which results are given for “CCAR1_Q8IX12_937_DLLMAFVYFDQSHCGYLLEK (UniProt Q8IX12)”?
probe-labelled cysteine peptide fold change (10 µM): 0.653; probe-labelled cysteine peptide fold change (50 µM): 0.739

With “CAMK2G_Q13555_7_ATTATCTR (UniProt Q13555)” as the target, how does the “probe-labelled cysteine peptide fold change” value (10 µM) read?
Its value is 0.042.

And the “probe-labelled cysteine peptide fold change” value (50 µM)?
Its value is -0.225.

Which results are given for “CCNK_O75909_99_YVTGACCLFLAGK (UniProt O75909)”?
probe-labelled cysteine peptide fold change (10 µM): 0.1; probe-labelled cysteine peptide fold change (50 µM): 0.32

Which results are given for “CCT5_P48643_181_VVNSCHR (UniProt P48643)”?
probe-labelled cysteine peptide fold change (10 µM): 0.109; probe-labelled cysteine peptide fold change (50 µM): 0.0213
